Screens (PubChem)
In the library only some 3% were active in any assay of this set; here they are far more common.
Nrf2 inh = Nrf2 pathway inhibition; A549 ARE-Fluc reporter, luciferase luminescence, 18-24 h; AID 504444; 360,000 tested, 2.1% active; Potency, µM (titrated, usually from 46 µM), inactives show top-dose activity change, negative = inhibition, usual class: inhibitors; note: % is set by controls: 0 for no effect and ±100 for the full control effect; nearly all actives have a fitted effect of over 60% in size
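Nrf2 activity is the BugLite luminescence, read 15 min after reagent at room temperature, following CellTiter-Fluor cytotoxicity readout (30 min, 37C). Compound titrations were applied for 18-24 h to 5000 A549 ARE_Fluc cells/well in 5% FBS OPTI-MEM.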
TrxR1 substrate = rat thioredoxin reductase 1 substrate activity. Potency, µM (top dose mostly 114 µM), inactives show at the top dose activity change, negative = substrate turnover. purified TrxR1 substrate turnover, NADPH consumption readout. AID 588456. 390,000 tested, 0.01% active. O89049; note: % is set by controls: 0 for no effect and ±100 for the full control effect; nearly all actives have a fitted effect of over 50% in size
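Rat TrxR1, dispensed at 90 nM, was prereduced with 400 uM NADPH (final) for 5 min at ~22 deg C, then incubated with compound 15 min before 400 uM selenite. A first-read NADPH fluorescence drop versus no-compound background flagged substrates.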
rTrxR1 inhibitor = rat TrxR1 inhibition; recombinant rTrxR1, NADPH fluorescence consumption, selenite substrate; Potency, µM (top dose mostly 114 µM), inactives show top-dose activity change, negative = inhibition, hits mostly inhibitors; O89049; 390,000 tested, 1% active; note: % is set by controls: 0 for no effect and ±100 for the full control effect; nearly all actives have a fitted effect of over 65% in size
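Rat TrxR1 (90 nM in the dispensed reagent) was pre-reduced with 400 uM NADPH for 5 min at room temperature, then incubated with compound for 15 min. After 400 uM selenite was added, NADPH fluorescence (Ex 340/Em 450 nm) was followed for 8 min.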
A549 viability = counter-screen for Nrf2 inhibitors: cytotoxicity in A549 cells | A549 ARE-Fluc cells, CellTiter-Fluor viability, 18-24 h | Potency, µM (series often up to 46 µM), for inactives: at the highest dose activity change, negative = cytotoxicity, usual class: inhibitors | 390,000 tested, 0.16% active; note: % is set by controls: 0 for no effect and ±100 for the full control effect
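A549 ARE_Fluc cells in 5% FBS OPTI-MEM were exposed to compounds in concentration-response for 18-24 h at 37 deg C. Viability was read by CellTiter-Fluor fluorescence (Ex 405/Em 525) after 30 min, before the luciferase read.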
Nrf2 activator = activators of Nrf2 (ARE) signaling | AREc32 ARE-luciferase reporter (MCF7-derived line), luminescence, 24 h | Potency, µM (titrated, usually from 46.1 µM), without a hit: at the highest dose activation, most hits filed as activators | 410,000 tested, 0.31% active; note: % of control where 0% means no effect; nearly all actives have a fitted effect of over 65% in size
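For detection, Steady-Glo was added and plates sat 30 min at RT; before that, AREc32_Fluc cells grown overnight in OPTI-MEM/5% FBS had been treated with 23 nL compound for 24 hr at 37 deg C.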
GALK inhibitor = blocks human galactokinase activity; P51570; Purified GALK, Kinase-Glo residual ATP luminescence; Potency, µM (titrated, usually from 57.5 µM), for the others: at the top dose activity change, negative = inhibition, usual class: inhibitors; 270,000 tested, 0.007% active; AID 1868; note: % is set by controls: 0 for no effect and ±100 for the full control effect
Target sequence (P51570 whole entry, looked up): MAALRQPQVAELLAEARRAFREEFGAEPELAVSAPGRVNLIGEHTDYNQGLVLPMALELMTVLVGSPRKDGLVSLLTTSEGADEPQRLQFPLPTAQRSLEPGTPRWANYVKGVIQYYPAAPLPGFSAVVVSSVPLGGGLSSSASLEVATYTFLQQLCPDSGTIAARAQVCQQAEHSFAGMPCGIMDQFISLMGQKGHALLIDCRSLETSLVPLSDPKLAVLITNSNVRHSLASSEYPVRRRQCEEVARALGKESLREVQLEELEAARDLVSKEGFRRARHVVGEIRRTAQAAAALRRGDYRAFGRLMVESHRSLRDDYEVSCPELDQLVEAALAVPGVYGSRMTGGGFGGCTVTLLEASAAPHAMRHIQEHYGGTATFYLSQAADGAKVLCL
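Luminescence from leftover ATP (Ultra-Glo luciferase/luciferin) served as read-out after a 1 h room-temperature reaction of 5 nM GALK with 35 uM ATP and 100 uM galactose.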
Starred values were filed as active, the others as inactive; [ ] = remark or other dose. Calls come from the whole dose curve; as a rule, active = well fitted curve in the direction sought with a large enough effect; inconclusive = small, poorly fitted or top-dose-only effect, or another doubt; inactive = no such curve, though single readings can be large; an effect the other way counts as inactive or inconclusive. Potency is the fitted concentration of half-maximal effect.

Screening Cn1c(N)c(C(=O)COC(=O)c2cccnc2Cl)c(=O)n(C)c1=O returned Nrf2 inh 2%, TrxR1 substrate 13%[57.1 µM], rTrxR1 inhibitor 19%[57.1 µM], A549 viability -1%, Nrf2 activator 1% and GALK inhibitor 3%.
Cc1cccc(-n2ncc3c2CCCC3NC(=O)Cc2c(C)noc2C)c1C (configuration not stated) was read as Nrf2 inh 8.2µM*, TrxR1 substrate -1%, rTrxR1 inhibitor 17%, A549 viability -9%, Nrf2 activator -1% and GALK inhibitor 2%.
Screening NC(=O)CSc1nnc(Cn2cnc3ccccc32)o1 returned Nrf2 inh -14%, TrxR1 substrate -14%, rTrxR1 inhibitor -21%, A549 viability 8%, Nrf2 activator 0% and GALK inhibitor 1%.
For O=C(CSc1ncnc2c1oc1ccccc12)c1cccs1 the results were Nrf2 inh inconclusive, TrxR1 substrate 5%, rTrxR1 inhibitor 15%, A549 viability -3%, Nrf2 activator 3.5µM* and GALK inhibitor 0%.
Screening COc1ccc(N2CCN(C(=O)Cc3csc(NC(=O)Nc4ccccc4OC)n3)CC2)cc1 returned Nrf2 inh inconclusive, TrxR1 substrate -4%, rTrxR1 inhibitor 0%, A549 viability -14% and Nrf2 activator 2%.
`COC(=O)C1=C(O)/C(=C\c2cc(C)n(-c3ccccc3F)c2C)N=C1C` gave Nrf2 inh -1%, TrxR1 substrate -1%, rTrxR1 inhibitor 16µM*, A549 viability -14%, Nrf2 activator 0%[9.22 µM] and GALK inhibitor 0%.
CCN(CC)S(=O)(=O)c1ccc2c(c1)nc(CN(C)C(=O)Nc1ccc(F)cc1)n2C was read as TrxR1 substrate -8%[57.1 µM], rTrxR1 inhibitor -16%[57.1 µM], A549 viability 2% and Nrf2 activator 5%.
`COc1ccc(C2C3C=CCC(c4cccc(/C=C/c5ccccc5)c4)C3C(=O)N2Cc2ccccc2)cc1Cl` (configuration not stated) gave Nrf2 inh 1%, TrxR1 substrate 5%, rTrxR1 inhibitor 6% and A549 viability 1%.
COC(=O)c1ccc2nc(NC(=O)C(C)(C)C)sc2c1 was read as Nrf2 inh 4.1µM*, TrxR1 substrate 4%[57.1 µM], rTrxR1 inhibitor 6%[57.1 µM], A549 viability -5%, Nrf2 activator 0% and GALK inhibitor 0%.
Screening O=C(CS(=O)c1ccccc1[N+](=O)[O-])Oc1ccc(Br)cc1 (configuration not stated) returned Nrf2 inh -20%, TrxR1 substrate -3%, rTrxR1 inhibitor inconclusive, A549 viability 2%, Nrf2 activator 4%[9.22 µM] and GALK inhibitor 1%.
Screening Cc1ccc(C(C[N+](=O)[O-])n2nc(C)cc2C)cc1 (configuration not stated) returned Nrf2 inh 20%, TrxR1 substrate -4%, rTrxR1 inhibitor 5.6µM*, A549 viability -2%, Nrf2 activator 2% and GALK inhibitor -2%.
`COc1ccc(CNC(=O)c2sc3nc4c(c(C(F)(F)F)c3c2N)CCC4)cc1OC` gave Nrf2 inh 23µM*, TrxR1 substrate -7%, rTrxR1 inhibitor 3%, A549 viability 0%, Nrf2 activator -1% and GALK inhibitor 1%.
Screening CC(=O)c1ccc2c(c1)C1C=CCC1C(c1ccc(S(=O)(=O)N3CCOCC3)cc1)N2 (configuration not stated) returned Nrf2 inh inconclusive, TrxR1 substrate -9%, rTrxR1 inhibitor 50µM*, A549 viability -7%, Nrf2 activator 0%[9.22 µM] and GALK inhibitor 0%.
Nc1nnc(CC(=O)N/N=C/c2cc([N+](=O)[O-])cc(Br)c2O)s1 was read as Nrf2 inh -3%, TrxR1 substrate -14%, rTrxR1 inhibitor 35µM*, A549 viability -21%, Nrf2 activator -1% and GALK inhibitor -2%.
Screening COc1ccc(CNc2nc3ccccc3n2Cc2ccc(Cl)cc2)cc1OC returned Nrf2 inh 23µM*, TrxR1 substrate -1%[57.1 µM], rTrxR1 inhibitor -5%[57.1 µM], A549 viability -16%, Nrf2 activator 4% and GALK inhibitor 0%.
Screening CC(=O)OCC(=O)C1(O)CCC2C3CC(F)C4=CC(=O)CCC4(C)C3C(=O)CC21C (configuration not stated) returned Nrf2 inh -27%, TrxR1 substrate -6%, rTrxR1 inhibitor 9%, A549 viability -3% and Nrf2 activator 0%.
`CCOc1ccc(NC(=O)c2ccc3c(=O)n(-c4ccc(OC)cc4OC)c(=S)[nH]c3c2)cc1` gave GALK inhibitor 7%.
`Cc1cc(NC(=O)Cc2ccccc2)c2ccccc2n1` gave Nrf2 inh 9.2µM*, TrxR1 substrate -4%, rTrxR1 inhibitor 18%, A549 viability -2%, Nrf2 activator 1% and GALK inhibitor -1%.
For COc1ccccc1-c1n[nH]c(=S)n1Cc1ccco1 the results were GALK inhibitor 13%.
Cc1ccc(S(=O)(=O)N2CCN(c3ncnc4sccc34)CC2)cc1C was read as Nrf2 inh inconclusive, TrxR1 substrate 0%, rTrxR1 inhibitor 5%, A549 viability -11% and Nrf2 activator 4%.
Screening O=[N+]([O-])c1ccc(Sc2nnnn2-c2ccccc2)nc1 returned Nrf2 inh -2%, TrxR1 substrate -2%[57.1 µM], rTrxR1 inhibitor 13µM*, A549 viability inconclusive, Nrf2 activator -3% and GALK inhibitor 6%.
For CCCCCOc1ccccc1CN1C(=O)C(=O)c2cc(C)ccc21 the results were Nrf2 inh 3%, TrxR1 substrate 4%, rTrxR1 inhibitor 1%, A549 viability 2% and Nrf2 activator 0%.
CCOC(=O)C1=C(CN2CCN(c3cc(C)ccc3C)CC2)NC(=O)NC1c1ccc(Cl)cc1 (configuration not stated) was read as Nrf2 inh 21µM*, TrxR1 substrate -6%, rTrxR1 inhibitor 1%, A549 viability -18% and Nrf2 activator 0%.
CCCCCCCCCCCCCCCCOC(=O)N1CCN(/[N+]([O-])=N/Oc2ccc([N+](=O)[O-])cc2[N+](C)=O)CC1 was read as TrxR1 substrate 12%[0.457 µM] and rTrxR1 inhibitor -31%.
`O=C(NC(Cc1c[nH]c2ccccc12)C(=O)Nc1ccc(F)c([N+](=O)[O-])c1)c1cccs1` (configuration not stated) gave Nrf2 inh inconclusive, TrxR1 substrate -12%, rTrxR1 inhibitor 8%[57.1 µM], A549 viability -9%, Nrf2 activator 17% and GALK inhibitor -2%.
`O=C(N/N=C/C=C/c1ccco1)c1cccnc1` gave Nrf2 inh 21%, TrxR1 substrate -12%, rTrxR1 inhibitor 5.6µM*, A549 viability -13%, Nrf2 activator inconclusive and GALK inhibitor -2%.
Cc1cccc(-n2c(=O)c3c(c4cc(C)ccc4n3C)n(C)c2=O)c1 was read as Nrf2 inh 17%, TrxR1 substrate 41%, rTrxR1 inhibitor 13%, A549 viability -1% and Nrf2 activator 1%.
CCC[N+](C)(C)c1ccc(/C=C/c2ccnc3ccccc23)cc1 was read as TrxR1 substrate -11% and rTrxR1 inhibitor -25%.
